PINK1 expr mod – changes PINK1 expression | PINK1 immunofluorescence, high-content cytometry, 24 h | Potency, µM (titrated, usually from 76.6 µM), without a hit: at the highest dose activation (PINK1 increase), actives largely listed as activators | 410,000 compounds, 0.2% hits; active = well fitted activation curve with a large enough effect; inconclusive = small, poorly fitted or top-dose-only effect; cell line not stated here; also: % of control where 0% means no effect; nearly all actives have a fitted effect of over 65% in size
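Compound titrations (5 concentrations, 24 h) on a stable cell line; DMSO and CCCP controls. Endpoint: fixed-cell PINK1 immunofluorescence with mitochondrial, cell and nuclear markers, scanned by microplate cytometer.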
SW480 rerep – DNA re-replication induction in SW480 cells. SW480 DNA re-replication, Hoechst DNA content imaging, 48 h. Potency, µM (doses to about 46.1 µM), for the others: at the top dose re-replication activation, hits mostly activators. 340,000 compounds, 1.8% hits. AID 624297; also: % of control where 0% means no effect; nearly all actives have a fitted effect of over 55% in size
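Image-based read-out: total Hoechst fluorescence of nuclei (405 nm excitation, 500-530 nm emission), with hits raising the fraction of high-intensity nuclei. SW480 colon cells incubated 48 hr with compounds at 37 C.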
PTAP TSG101 blk – blocks PTAP/TSG101 interaction to inhibit HIV-1 budding. Fluorescence polarization, FITC-PTAP peptide / Tsg101 binding. Q99816. Potency, µM (top dose mostly 115 µM), without a hit: at the top dose activity change, negative = inhibition, actives largely listed as inhibitors. 340,000 tested, under 10 active; active = well fitted inhibition curve with a large enough effect in the main read-out, with a control signal flat, not every such curve was filed as active; inconclusive = small, poorly fitted or top-dose-only effect, or effect the other way, or a change in a side signal; inactive = no such curve, though single readings can be large or run the other way; also: % of control where 0% means no effect
Target sequence (Q99816 whole entry, looked up): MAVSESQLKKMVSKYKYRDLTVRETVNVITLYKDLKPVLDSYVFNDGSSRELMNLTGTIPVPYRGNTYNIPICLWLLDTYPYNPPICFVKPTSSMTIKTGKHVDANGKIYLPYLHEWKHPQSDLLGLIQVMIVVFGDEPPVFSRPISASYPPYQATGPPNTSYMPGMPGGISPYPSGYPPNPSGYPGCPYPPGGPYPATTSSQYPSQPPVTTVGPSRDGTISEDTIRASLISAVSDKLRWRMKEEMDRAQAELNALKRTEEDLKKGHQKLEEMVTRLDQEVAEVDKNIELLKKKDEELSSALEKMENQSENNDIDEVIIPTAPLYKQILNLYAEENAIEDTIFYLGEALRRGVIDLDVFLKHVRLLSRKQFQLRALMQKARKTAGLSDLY
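Fluorescence anisotropy tracks displacement of a FITC-tagged PTAP peptide (50 nM) from the Tsg101 binding domain (10 uM), following a 20 min room-temperature incubation at pH 7.5.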
KB-3-1 tox – KB-3-1 parental cell cytotoxicity; KB-3-1 viability, CellTiter-Glo ATP luminescence, 72 h; Potency, µM (series often up to 46.1 µM), actives largely listed as cytotoxic; 400,000 compounds, 1.4% hits; also: % is scaled to controls: 0 for no effect and ±100 for the full control effect; nearly all actives have a fitted effect of over 60% in size
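Cytotoxicity measured as CellTiter-Glo luminescence after 72 h at 37 C. Compound titrations were pinned onto drug-naive KB-3-1 parental adenocarcinoma cells grown in DMEM with 10% FBS, and normalized data fitted to concentration-response curves.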
MCF10A rereplic – inducers of DNA re-replication in MCF 10A breast cells. 350,000 compounds, 2.9% hits. AID 624296. Potency, µM (doses to about 46.1 µM), without a hit: top-dose activity, positive = re-replication, usual class: activators. MCF 10A DNA re-replication, Hoechst nuclear intensity, 48 h; also: % of control where 0% means no effect; nearly all actives have a fitted effect of over 50% in size
KB-V1 cytotox – kills drug-selected multidrug resistant KB-V1 cells; KB-V1 MDR cells viability, CellTiter-Glo, 72 h; Potency, µM (highest dose often 46.1 µM), hits mostly cytotoxic; 400,000 compounds, 3.4% hits; AID 1347076; also: % is scaled to controls: 0 for no effect and ±100 for the full control effect; nearly all actives have a fitted effect of over 60% in size
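Cells of the MDR subline KB-V1 are plated, dosed with compound at multiple concentrations, and incubated 72 h at 37 degrees C; CellTiter-Glo is then added and luminescence read after 10 min.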
Numbers without * were called inactive; [ ] = dose if it differs, or a comment. A selection: hits, their analogues and other compounds. The true share with any hit is near 6.8%. Unless noted, calls follow the shape of the dose curve; as a rule, active = well fitted curve in the direction sought with a large enough effect; inconclusive = small, poorly fitted or top-dose-only effect, or another doubt; inactive = no such curve, though single readings can be large; an effect the other way counts as inactive or inconclusive. Potency is read from the fitted curve at half-maximal effect.

Cc1ccc2ccc(C(Nc3ccccn3)c3ccccc3)c(O)c2n1 (centres undefined) was read as PINK1 expr mod 13.6%, SW480 rerep 2.1%, PTAP TSG101 blk -3.6%, KB-3-1 tox inactive, MCF10A rereplic 7.2% and KB-V1 cytotox inconclusive.
Screening O=C(CNC(=O)c1cccc(S(=O)(=O)N2CCc3ccccc32)c1)Nc1ccccc1Br returned PINK1 expr mod -0.2%, SW480 rerep 5.9%, PTAP TSG101 blk -0.2%, KB-3-1 tox inactive, MCF10A rereplic 10.6% and KB-V1 cytotox 9.2µM*.
`O=C1/C(=C\c2ccncc2)CCc2ccccc21` gave PINK1 expr mod -1.5%, SW480 rerep 8.5%, PTAP TSG101 blk 0.2%, KB-3-1 tox inactive, MCF10A rereplic inconclusive and KB-V1 cytotox inconclusive.
CS(=O)(=O)N1N=C(c2ccco2)CC1c1ccc(Cl)cc1 (centres undefined) was read as PINK1 expr mod 3.5%, SW480 rerep -30.9%, PTAP TSG101 blk 0.3%, KB-3-1 tox inactive, MCF10A rereplic 0.9% and KB-V1 cytotox 16.4µM*.
Screening CCc1nc(SCCO)c2oc3ccccc3c2n1 returned PINK1 expr mod -2.9%, SW480 rerep -1.3%, PTAP TSG101 blk 2.3%, KB-3-1 tox inconclusive, MCF10A rereplic 13.7% and KB-V1 cytotox inconclusive.
CCOc1ccccc1NC(=O)c1cccc(S(=O)(=O)N(Cc2ccccc2)c2ccccc2OC)c1 was read as PINK1 expr mod -0.6%, SW480 rerep 16.2%, PTAP TSG101 blk 2.7%, KB-3-1 tox inactive, MCF10A rereplic inconclusive and KB-V1 cytotox 8.2µM*.
CC(=O)/C=C/c1ccc2c(c1)S(=O)(=O)N(C1CCCC1)[C@H]2CC(C)=O was read as KB-3-1 tox inconclusive and KB-V1 cytotox 18.4µM*.
`Cn1nnnc1SCCNCc1ccc(OCc2ccccc2Cl)cc1` gave PINK1 expr mod 6.0%, KB-3-1 tox 23.1µM* and KB-V1 cytotox inconclusive.
Screening Cc1c(C=O)c(C=O)c(C)n1Cc1ccccc1 returned PINK1 expr mod -0.1%, SW480 rerep inconclusive, PTAP TSG101 blk -3.0%, KB-3-1 tox inconclusive, MCF10A rereplic 10µM* and KB-V1 cytotox inconclusive.
Screening CN(C)S(=O)(=O)N1CCN(CC(O)COc2ccc3cc(Br)ccc3c2)CC1 (centres undefined) returned PINK1 expr mod 3.5%, SW480 rerep 9.6%, PTAP TSG101 blk -3.4%, KB-3-1 tox inconclusive, MCF10A rereplic 0.1% and KB-V1 cytotox inconclusive.
OCC(O)C(O)C(O)C(O)CO (centres undefined) was read as SW480 rerep -7.9% and MCF10A rereplic -1.6%.
Cc1ccnc(NC(=S)N2CCN(c3ccc(F)cc3)CC2)c1 was read as KB-3-1 tox inactive and KB-V1 cytotox inactive.
For Cc1cc2nc(SCCOC(=O)Nc3ccccc3)nc(C)c2cc1C the results were PINK1 expr mod -2.2%, SW480 rerep 5.4%, PTAP TSG101 blk 0.3%, KB-3-1 tox inactive, MCF10A rereplic 7.8% and KB-V1 cytotox 20.6µM*.
COc1cc2c(cc1OC)C(COc1cc(C)cc(C)c1)N(C(=O)C(C)(C)C)CC2 (centres undefined) was read as PINK1 expr mod -4.3%, KB-3-1 tox inactive and KB-V1 cytotox inactive.
CC(Sc1ccc2ccccc2c1)C(=O)NC(N)=O (centres undefined) was read as PINK1 expr mod 0.0%, SW480 rerep 2.3%, PTAP TSG101 blk 0.6%, KB-3-1 tox inactive, MCF10A rereplic -0.6% and KB-V1 cytotox inactive.
Cc1ccc(NC(=O)/C=C/c2ccc([N+](=O)[O-])s2)cc1 was read as PINK1 expr mod inconclusive, SW480 rerep 8.2µM*, PTAP TSG101 blk -0.5%, KB-3-1 tox inconclusive, MCF10A rereplic 5.8µM* and KB-V1 cytotox inconclusive.
`CCc1nc2ccc(C(=O)NCCc3ccc(OC)c(OC)c3)cc2nc1CC` gave PINK1 expr mod 0.8%, SW480 rerep 2.4%, PTAP TSG101 blk -3.5%, KB-3-1 tox inactive, MCF10A rereplic 9.4% and KB-V1 cytotox inactive.
Screening CCSc1ccccc1C(=O)N1CCN(c2nc3ccccc3s2)CC1 returned PINK1 expr mod 1.4%.
`COc1ccc(C2CC(c3ccccc3)=NN2C(=S)Nc2ccccc2)cc1` (centres undefined) gave PINK1 expr mod 0.9%, SW480 rerep -1.7%, PTAP TSG101 blk -2.4%, KB-3-1 tox inactive, MCF10A rereplic -2.3% and KB-V1 cytotox inactive.
Screening Cc1cc(C)c(C)c(S(=O)(=O)N2CCN(c3ncnc4ccccc34)CC2)c1C returned PINK1 expr mod 2.9%, SW480 rerep 1.4%, PTAP TSG101 blk -1.0%, KB-3-1 tox 18.4µM*, MCF10A rereplic 18.4µM* and KB-V1 cytotox inconclusive.
Screening N/C(=N\OC(=O)c1ccc2c(c1)OCO2)c1ccc(Cl)cc1 returned PINK1 expr mod -6.5%[38.3 µM], SW480 rerep inconclusive, PTAP TSG101 blk -8.0%, KB-3-1 tox inactive, MCF10A rereplic 16.4µM* and KB-V1 cytotox inactive.
`CCc1ccccc1Nc1nc(N)nc(COC(=O)c2cccn2C)n1` gave PINK1 expr mod 1.1%[38.3 µM], SW480 rerep 12.6%, PTAP TSG101 blk -5.0%, KB-3-1 tox inactive, MCF10A rereplic inconclusive and KB-V1 cytotox 14.6µM*.
For Cc1ccc(NC(=O)/C=C/c2ccc([N+](=O)[O-])s2)c(C)c1 the results were PINK1 expr mod inconclusive, SW480 rerep 4.61µM*, PTAP TSG101 blk 1.8%, KB-3-1 tox inconclusive, MCF10A rereplic 1.64µM* and KB-V1 cytotox inactive.
`Cc1cccc(CN2CCc3c([nH]c4ccccc34)C2CC(C)C)n1` (centres undefined) gave PINK1 expr mod 5.1%, SW480 rerep inconclusive, PTAP TSG101 blk -4.4%, KB-3-1 tox inactive, MCF10A rereplic 18.4µM* and KB-V1 cytotox inactive.
COc1ccc(C2Nc3ccccc3C(=O)N2c2ccccc2)cc1COc1ccccn1 (centres undefined) was read as SW480 rerep -7.2%, PTAP TSG101 blk -5.1%, KB-3-1 tox inactive, MCF10A rereplic -0.7% and KB-V1 cytotox inactive.
CC1CCCC(NC(=S)NC(=O)c2ccccc2Br)C1C (centres undefined) was read as PINK1 expr mod inconclusive, SW480 rerep inconclusive, PTAP TSG101 blk -0.5%, KB-3-1 tox 25.9µM*, MCF10A rereplic inconclusive and KB-V1 cytotox 16.4µM*.
`O=S(=O)(Nc1ccc(-c2nnc(SCc3ccc(Cl)cc3)o2)cc1)c1ccccc1` gave PINK1 expr mod 28.8%, SW480 rerep 7.4%, PTAP TSG101 blk 0.5%, KB-3-1 tox inactive, MCF10A rereplic 20.6µM* and KB-V1 cytotox inactive.
Cc1ccccc1OCC(=O)NNC(=S)NC(=O)c1ccccc1[N+](=O)[O-] was read as PINK1 expr mod -1.0%, SW480 rerep 2.0%, PTAP TSG101 blk -2.5%, KB-3-1 tox inconclusive, MCF10A rereplic -5.7% and KB-V1 cytotox inconclusive.

From PubChem BioAssay
